Results filed as inconclusive are left out. The source made the active and inactive calls. The call rests on the fitted dose curve; in most records, active means well fitted inhibition curve with a large enough effect; inconclusive means small, poorly fitted or top-dose-only effect; inactive means flat fitted curve, though single readings scatter.
Target: Ubiquitin carboxyl-terminal hydrolase 1 (Homo sapiens) (UniProt O94782)
Test: Inhibitors of USP1/UAF1: Pilot qHTS (AID 504865);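 further: rhodamine fluorescence freed from ubiquitin-rhodamine substrate followed over time; top concentration of the series differs between compounds; nearly all actives have a fitted effect of over 35% in size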
Details: purified USP1/UAF1, Ub-rhodamine cleavage fluorescence; series mostly up to 54.9 µM; activity change, negative = inhibition: at the top concentration
In short: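 In 50mM HEPES pH 7.8 containing 0.5mM EDTA, 1mM TCEP, 0.1 mg/ml BSA and 0.01% Tween-20, 1nM USP1/UAF1 is exposed to compound for 15 min, then Ub-Rho (150nM final) is added and fluorescence is read over time.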
On the % scale 0 is the no-effect control and ±100 the full control effect.

Chain of Ubiquitin carboxyl-terminal hydrolase 1 (Homo sapiens) (O94782 whole entry, looked up): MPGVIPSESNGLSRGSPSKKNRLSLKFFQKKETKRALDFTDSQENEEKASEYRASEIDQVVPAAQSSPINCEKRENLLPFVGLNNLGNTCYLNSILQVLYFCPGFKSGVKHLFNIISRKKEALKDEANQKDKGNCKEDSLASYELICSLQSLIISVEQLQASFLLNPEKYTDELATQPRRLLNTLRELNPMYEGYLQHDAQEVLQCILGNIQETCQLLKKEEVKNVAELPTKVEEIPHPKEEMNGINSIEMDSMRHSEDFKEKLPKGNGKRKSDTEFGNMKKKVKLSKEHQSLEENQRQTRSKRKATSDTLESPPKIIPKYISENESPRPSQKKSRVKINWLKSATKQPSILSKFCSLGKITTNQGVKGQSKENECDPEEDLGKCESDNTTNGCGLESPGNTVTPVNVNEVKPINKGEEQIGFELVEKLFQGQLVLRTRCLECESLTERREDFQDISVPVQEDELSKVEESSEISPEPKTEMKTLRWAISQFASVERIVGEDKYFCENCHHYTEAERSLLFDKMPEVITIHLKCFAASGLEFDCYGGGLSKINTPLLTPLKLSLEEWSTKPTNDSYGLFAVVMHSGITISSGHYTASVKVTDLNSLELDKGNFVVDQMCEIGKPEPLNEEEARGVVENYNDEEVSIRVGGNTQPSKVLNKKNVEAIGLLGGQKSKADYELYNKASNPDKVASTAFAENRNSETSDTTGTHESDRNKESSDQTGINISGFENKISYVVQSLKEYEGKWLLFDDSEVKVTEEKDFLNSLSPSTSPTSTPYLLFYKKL

Activity change, negative = inhibition, inactive:
CN(C)C(=O)c1ccc(-c2ccc3ncnc(N(C)Cc4ccco4)c3c2)cc1 -7.09%
Cc1ccccc1-c1nccc(-n2ccnc2)n1 -12.9% [at 114 µM]
CN(C)Cc1ccccc1-c1nccc(NC2CC2)n1 -8.23% [at 114 µM]
c1ccc2c(NC3CC3)nc(-c3ccoc3)nc2c1 -24.9%
N#Cc1cccc(-c2cc(-n3ccnc3)ncn2)c1 -10.3% [at 114 µM]
CN(C)C(=O)c1ccc(-c2ccc3ncnc(Nc4ccccc4)c3c2)cc1 -2.31%
COc1cccc(-c2cncnc2NCCc2cnc[nH]2)c1 -2.22% [at 114 µM]
FC(F)(F)c1ccccc1-c1cncnc1NCCc1cnc[nH]1 -2.22% [at 114 µM]
CN(Cc1ccco1)c1ccnc(-c2ccoc2)n1 -7.29% [at 114 µM]
COc1cccc(-c2nc(NCc3cnc(C)cn3)c3ccccc3n2)c1 -14.4% [at 114 µM]
c1cncc(-c2ccc3ncnc(N4CCNCC4)c3c2)c1 -5.42% [at 114 µM]
CN(C)C(=O)c1ccc(-c2cncnc2NCCN2CCOCC2)cc1 -4.1% [at 114 µM]
COc1ccc2[nH]cc(CCNc3cc(-c4ccccc4CN(C)C)ncn3)c2c1 -6.21%
COc1ccc2[nH]cc(CCNc3ccnc(-c4ccccc4C)n3)c2c1 -36.4%
CC(=O)NCCNc1nc(-c2ccc3c(c2)OCO3)nc2ccccc12 -9.08%
N#Cc1cccc(-c2cc(NCc3cccnc3)ncn2)c1 -8.76%
c1ccc(Nc2ncncc2-c2ccc3c(c2)OCO3)cc1 -11.9%
COc1ccc2[nH]cc(CCNc3ncncc3-c3ccc(C(=O)N(C)C)cc3)c2c1 -6.95%
c1ncc(-c2ccc3c(c2)OCO3)c(NCCc2cnc[nH]2)n1 0.838% [at 114 µM]
Fc1ccc(Nc2nc(-c3ccoc3)nc3ccccc23)cc1 -22.3%
CCNc1ncc2nc(-c3ccc(Cl)cc3)c(=O)n(Cc3cccs3)c2n1 -6.55%
COc1ccc(CNc2ccnc(-c3cccc(NS(C)(=O)=O)c3)n2)c(OC)c1 -18.2%
CN(C)C(=O)c1ccc(-c2nccc(NCc3cccnc3)n2)cc1 -3.1% [at 114 µM]
c1ccc(CNc2ncncc2-c2ccoc2)cc1 -18.8%
COc1ccc2[nH]cc(CCNc3ccnc(-c4ccoc4)n3)c2c1 -12.8%
Clc1ccccc1-c1nc(NCCN2CCOCC2)c2ccccc2n1 -18.5%
COCCNc1nc(-c2ccccc2C(F)(F)F)nc2ccccc12 -24.4%
CN(Cc1ccco1)c1cc(-c2cccnc2)ncn1 -10.5%
FC(F)(F)c1ccccc1-c1cc(NCc2cccs2)ncn1 -20.3%
COc1ccc2[nH]cc(CCNc3ncnc4ccc(-c5c(C)noc5C)cc34)c2c1 -20.7%
CC(=O)NCCNc1ncnc2ccc(-c3ccc(C(=O)N(C)C)cc3)cc12 -13% [at 114 µM]
CCNc1ncc2nc(-c3ccccc3)c(=O)n(Cc3cccc(OC)c3)c2n1 -7.74%
COCCNc1ccnc(-c2c(C)noc2C)n1 -6.74% [at 114 µM]
COc1ccc2[nH]cc(CCNc3nc(-c4ccccc4CN(C)C)nc4ccccc34)c2c1 -8.5% [at 114 µM]
CN(C)C(=O)c1ccc(-c2nccc(-n3ccnc3)n2)cc1 -1.09%

Reference: PubChem BioAssay (NCATS)
